Laboratory results from article PMC8159961, “Exploring protein hotspots by optimized fragment pharmacophores” (Nature Communications, 2021).

Molecular target: 5-HT1A receptor (human, UniProt P08908)
Assay: primary screen, binary call; higher = more effect of the substance
Design: hit call from the mean of at least two separate experiments
Settings: 10 µM; call rule not given here
Description: GPCR radioligand binding assays were performed in HEK293 cells with stable expression of human 5-HT1A, 5-HT6, and 5-HT7b receptors (prepared with the use of Lipofectamine 2000). Non-specific binding was defined with 10 µM of 5-HT in 5-HT1AR and 5-HT7R binding experiments, whereas 10 µM of mianserin was used in 5-HT6R assays, respectively. Each compound was tested at 10 µM concentration. Results were expressed as means of at least two separate experiments.

5-HT1A receptor, sequence (P08908 whole entry, looked up): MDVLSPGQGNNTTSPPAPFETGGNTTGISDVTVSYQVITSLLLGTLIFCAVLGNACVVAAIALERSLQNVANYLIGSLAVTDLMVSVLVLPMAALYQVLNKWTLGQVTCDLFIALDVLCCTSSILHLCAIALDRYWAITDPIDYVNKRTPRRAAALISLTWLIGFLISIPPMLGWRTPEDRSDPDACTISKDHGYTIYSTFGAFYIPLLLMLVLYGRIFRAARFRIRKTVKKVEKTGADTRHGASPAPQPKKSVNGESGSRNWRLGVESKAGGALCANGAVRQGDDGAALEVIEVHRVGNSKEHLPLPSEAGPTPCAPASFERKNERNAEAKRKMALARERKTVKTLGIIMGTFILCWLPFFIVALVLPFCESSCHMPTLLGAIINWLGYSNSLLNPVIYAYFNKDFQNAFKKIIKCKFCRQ

| SMILES | 5-HT1 |
| --- | --- |
| O=c1[nH]c2c(s1)CCC2 | 0 (inactive) |
| Cn1nc(C(F)(F)F)cc1O | 0 (inactive) |
| COc1ccccc1C1CCNCC1 | 1 (active) |
| O=C1NC(=O)C2(CCc3ccccc32)N1 (stereo not shown) | 0 (inactive) |
| Cc1nccn1Cc1cccc(C#N)c1 | 0 (inactive) |
| Cc1ccc(CCNc2ccccc2)cn1 | 0 (inactive) |
| N#Cc1ccc2ncsc2c1 | 0 (inactive) |
| CN(C)c1cc(CN)ccn1 | 0 (inactive) |
| O=C1CCN(c2ccccn2)CC1 | 0 (inactive) |
| Nc1ccc(-c2ccccc2)cc1C(=O)O | 0 (inactive) |
| CCc1nccn1CC(=O)O | 0 (inactive) |
| O=c1[nH]ncc2c1oc1ccccc12 | 0 (inactive) |
| c1ccc2oc(C3CCCNC3)nc2c1 (stereo not shown) | 1 (active) |
| c1ccc(Nc2nncs2)cc1 | 0 (inactive) |
| c1ccc(-c2ccncc2)cc1 | 0 (inactive) |
| c1ccc2sc(N3CCNCC3)nc2c1 | 1 (active) |
| N#Cc1ccc(C(=O)N2CCOCC2)cc1 | 0 (inactive) |
| Cc1cc(C)c2c(=O)[nH]n(C)c2n1 | 0 (inactive) |
| NCC1(c2ccccc2)CCOCC1 | 0 (inactive) |
| COc1ccccc1N1CCNCC1 | 1 (active) |

| SMILES | 5-HT1 |
| --- | --- |
| O=C(NC1CC1)c1ccccc1O | 0 (inactive) |
| Nc1ccc(SC(F)F)cc1 | 0 (inactive) |
| O=C1NC2(CCCC2)Nc2ccccc21 | 0 (inactive) |
| Oc1nnc(-c2ccccc2)o1 | 0 (inactive) |
| O=C1CCCc2occc21 | 0 (inactive) |
| O=C(c1ccncc1)N1CCNCC1 | 0 (inactive) |
| Fc1ccc(CC2CCCNC2)cc1 (stereo not shown) | 0 (inactive) |
| CC1(C)OC(=O)c2cc(Br)c(O)cc2O1 | 0 (inactive) |
| CC(=O)c1ccc2c(c1)CNCC2 | 0 (inactive) |
| CCc1ccc(NC2=NCCCS2)cc1 | 0 (inactive) |
| Clc1ccc2nnnn2n1 | 0 (inactive) |
| CC1CCc2sc(C(=O)O)cc2C1 (stereo not shown) | 0 (inactive) |
| COc1ccccc1CC1CCNCC1.Cl | 1 (active) |
| O=C1CCC(=O)N(c2ccccc2)N1 | 0 (inactive) |
| CC1C(=O)NC(=O)N1c1ccc(Cl)cc1 (stereo not shown) | 0 (inactive) |
| CCN(CC)c1cccc(C)c1 | 0 (inactive) |
| O=C(O)C1CCCN(C(=O)N2CCCC2)C1 (stereo not shown) | 0 (inactive) |
| CS(=O)(=O)Nc1ccc(C(=O)O)cc1 | 0 (inactive) |
| CS(=O)(=O)c1ccc(N2CCNCC2)cc1 | 0 (inactive) |
| Cc1cnc(C(F)(F)F)cn1 | 0 (inactive) |
